Compounds with a hit are over-represented: about 3.6% of the library has one in this group of screens.
Mm-Cpn inhibitor – blocks the Methanococcus maripaludis chaperonin Mm-Cpn; purified Mm-Cpn ATPase, ADP Transcreener TR-FRET; Potency, µM (highest dose often 76.9 µM), without a hit: at the top dose activity, negative = inhibition, actives largely listed as inhibitors; 330,000 compounds, 0.031% hits; further: on the % scale 0 is the no-effect control and ±100 the full control effect; nearly all actives have a fitted effect of over 80% in size
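Eu-cryptate anti-ADP/ADP-d2 competition gives a ratio inversely related to ADP. Enzyme at 25 nM was pre-exposed to compound for 10 min, then given 10 uM ATP for 30 min, 37°C throughout.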
ClpP mod – qHTS Assay for Activators of ClpP | Potency, µM (titrated, usually from 57.5 µM), without a hit: top-dose activity change, negative = active | ATP-dependent Clp protease proteolytic subunit (Bacillus subtilis (strain 168)), P80244 | 340,000 compounds, 1.9% hits | purified B. subtilis ClpP, FRET peptide cleavage, 20 min; active means well fitted falling curve with a large enough effect; inconclusive means small, poorly fitted or top-dose-only effect; inactive means no such curve, though single readings can be large or run the other way; further: the source files actives as falling curves though it sought activators and does not explain the sign; nearly all actives have a fitted effect of over 65% in size
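FRET quenching reversal measured ClpP activation: 10 microg/mL B. subtilis ClpP at pH 8 with the FRET-FV decapeptide, read at 430 nm after 320 nm excitation. The 20-min minus 0-min signal was scaled between DMSO/no-enzyme wells and ADEP (5.8 microM final).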
Abeta rescue – compounds reversing amyloid beta toxicity in yeast; yeast expressing A-beta42, growth rescue, OD600, 48 h; response scale: 0% DMSO, 100% iron-clioquinol control; Potency, µM (highest dose often 46.1 µM), most hits filed as activators; 410,000 compounds, 0.063% hits; AID 1347071; further: nearly all actives have a fitted effect of over 55% in size
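Growth rescue measured by 600 nm absorbance after 48 h yeast culture at 30 C with compound. Values normalized between DMSO and an equimolar ferric chloride plus clioquinol control.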
TDP-43 yeast inh – TDP-43 toxicity inhibition in yeast. TDP-43 expressing yeast growth rescue, BacTiter-Glo, 24 h. Potency, µM (series often up to 46.1 µM), for inactives: top-dose growth rescue (activation), most hits filed as activators. 410,000 compounds, 1.8% hits. AID 652104; further: % of control where 0% means no effect; nearly all actives have a fitted effect of over 50% in size
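In this qHTS, compounds that restore growth of yeast expressing TDP-43 appear as activators. Cells (OD600=0.02, galactose medium, raffinose-pregrown) are incubated with compound 24 hr at 30 deg C and growth is quantified by BacTiter-Glo.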
aSyn rescue – alpha-synuclein toxicity inhibition in yeast. Yeast expressing alpha-synuclein, growth rescue, BacTiter-Glo, 24 h. Potency, µM (doses to about 46.1 µM), without a hit: at the highest dose growth rescue (activation), most hits filed as activators. 370,000 compounds, 0.14% hits. AID 652106; further: % of control where 0% means no effect; nearly all actives have a fitted effect of over 65% in size
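Rescue of yeast growth: cells expressing toxic alpha-synuclein, induced in galactose at OD600 0.02, incubated with compound 24 h at 30 C. ATP luminescence quantified growth; inhibitors of toxicity appear as activators.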
FUS yeast rescue – suppressors of FUS proteinopathy in yeast; S. cerevisiae FUS-expressing, growth rescue, OD600, 24 h; Potency, µM (top dose mostly 76.6 µM), usual class: activators; 390,000 compounds, 0.24% hits;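 further: plate controls were DMSO vehicle for no effect and reference control for full effect; nearly all actives have a fitted effect of over 55% in size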
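Compound concentration series was pinned onto galactose-induced FUS-expressing yeast seeded at OD 0.005. Plates sat 24hr at 30C; absorbance at 600 nm gave growth. DMSO served as background control.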
* marks the source's active call; other numbers are inactive results; i = inactive; ? = inconclusive; . = not tested or not shown. Unless noted, the call rests on the fitted dose curve; in most records, active means well fitted curve in the direction sought with a large enough effect; inconclusive means small, poorly fitted or top-dose-only effect, or another doubt; inactive means no such curve, though single readings can be large; an effect the other way counts as inactive or inconclusive. Potency means the concentration at half of the fitted maximal effect.

SMILES | Mm-Cpn inhibitor | ClpP mod | Abeta rescue | TDP-43 yeast inh | aSyn rescue | FUS yeast rescue
CC1CCc2sc(C(=O)N(C)CC(=O)Nc3ccc(N4CCOCC4)cc3)cc2C1 (stereo not given) | -4% | -1% | i | -7% | 4% | i
O=S(=O)(c1ccccc1)N1CCN(C(=S)Nc2ccccc2)CC1 | -1% | -2% | i | 15% | -3% | i
CC1(C)Cc2cccc(OCC(=O)N3CCN(c4cccc(Cl)c4)CC3)c2O1 | 0% | 25µM* | i | ? | ? | i
O=C(CCCCCN1C(=O)c2ccccc2C1=O)NCc1ccco1 | 1% | 18µM* | i | 24% | 1% | i
Nc1ncnc2c1ncn2C1O[C@H](CO)[C@@H](O)[C@@H]1O (stereo not given in full) | -3% | -1% | i | 8% | -1% | i
Cc1ccc(S(=O)(=O)NCCC(=O)OCc2ccc([N+](=O)[O-])cc2)cc1C | -1% | -2% | i | 20µM* | 0% | i
Cc1cc(OCC(=O)N2CCN(c3ccccn3)CC2)c(C)cc1Br | 2% | 35µM* | i | 28% | 1% | i
COc1ccc(-c2oc3cc(O)c(OC)c(O)c3c(=O)c2OC)cc1 | 1% | 0% | i | 0% | 4% | i
COC(=O)c1sccc1S(=O)(=O)N(CC(=O)NCc1ccc(C)cc1)c1ccc(Cl)cc1 | . | -2% | i | 15% | . | i
COc1ccc2[nH]c(=O)c(CN(C)C(=O)COc3ccccc3)cc2c1 | -3% | 32µM* | i | 18% | 0% | i
Cc1nn(-c2ccc(Cl)cc2Cl)c(=O)c2ccccc12 | -2% | -2% | i | ? | 21% | i
Cc1ccc(OCCC(=O)NCCc2ccc(S(N)(=O)=O)cc2)cc1 | -1% | 13µM* | i | 6% | -2% | i
CN1C(=O)C2(Nc3ccccc3-c3nc4ccccc4n32)c2ccccc21 (stereo not given) | -1% | -3% | i | -12% | -8% | 50µM*
NNc1nc(-c2ccccc2)nc2sc3c(c12)CCCC3 | -2% | -8% | i | -3% | -4% | i
O=C(c1cc2cc(F)ccc2[nH]1)N1CCCC(Nc2ccc(F)cc2)C1 (stereo not given) | -1% | 0% | i | 18µM* | 3% | i
CC1(C)NC(=O)N(CCCOc2ccc(Br)cc2Cl)C1=O | 7% | 1% | i | 5% | -4% | ?
COc1ccccc1OCCNS(=O)(=O)c1ccc2oc3ccccc3c2c1 | -8% | . | i | 16µM* | ? | i
COC(=O)[C@]12C[C@H](CC(=O)NCC34CC5CC(CC(C5)C3)C4)C(=O)N(Cc3ccc(Cl)cc3Cl)C1=C[C@H](C1CCCC1)O[C@@H]2C | . | . | . | . | . | i
Cc1ccc(CSCC(=O)N2CCN(c3ccccc3F)CC2)cc1 | . | -2% | i | ? | . | ?
O=C1NC[C@H](c2ccccc2)OC(=O)[C@H](Cc2ccc(F)cc2)CC/C=C/C[C@H]1CC(=O)N(CCO)Cc1ccccc1 | -3% | -1% | i | 7% | -1% | 32µM*
CCOc1ccc(S(=O)(=O)c2cn(Cc3ccc(C)cc3)c3ccc(OC)cc3c2=O)cc1 | . | 3% | i | 21% | . | 16µM*
CCC(C)S(=O)(=O)c1oc(-c2ccc(F)cc2)nc1S(=O)(=O)c1ccc(F)cc1 (stereo not given) | . | -2% | i | ? | . | ?
CCc1ccc(NS(=O)(=O)c2ccc3[nH]cc(C(=O)N(C)Cc4ccco4)c(=O)c3c2)cc1 | 2% | -28% | i | ? | 8% | ?
Fc1ccccc1CSc1nnc(-c2ccccc2)o1 | 0% | 1% | i | 11µM* | 0% | i
C#CCOCCOCCOCCNc1nc(N2CCN(C(=O)CCCCCCCCCCNC(=O)[C@H]([C@@H](C)CC)n3cc(CCCCN=C(N)N)nn3)CC2)nc(N2CCN(C(=O)CCCCCCCCCCNC(=O)[C@H](CCCCN)n3cc(C)nn3)CC2)n1 | -3% | -3% | i | -79% | -49% | 11µM*
SMILES | Mm-Cpn inhibitor | ClpP mod | Abeta rescue | TDP-43 yeast inh | aSyn rescue | FUS yeast rescue
CCOC(=O)c1sc(-c2ccccc2)cc1N | -14% | ? | i | 7.1µM* | 16% | i
N#CCC[C@H]1CC[C@]2(CCCN(S(=O)(=O)c3ccccc3)C2)O1 | . | . | . | . | . | i
OC(c1ccc(OCc2ccccc2)cc1)c1nnc(-c2ccccc2)o1 (stereo not given) | -1% | 14µM* | i | 8% | 24% | i
CCOc1ccc(S(=O)(=O)Nc2nc3ccccc3nc2Cl)cc1 | -3% | -14% | i | 22µM* | 1% | i
NC(=O)C1CCN(C2=C(Cl)C(=O)c3ccccc3C2=O)CC1 | -12% | 2% | i | 13µM* | -4% | i
CCOc1ccc(C(=O)NCCc2sc(-c3ccc(C)cc3)nc2C)cc1 | . | 4% | i | ? | . | i
Cc1oc(-c2cccc(Cl)c2)nc1CSCC(=O)NCc1ccccc1Cl | . | -17% | i | 22µM* | . | i
COC(=O)c1ccc(Nc2nc(-c3ccccc3Cl)nc3ccccc23)cc1 | . | 4% | i | ? | . | i
COc1ccc(-c2nc(CSCC(=O)NC3CC3)c(C)o2)cc1OC | 0% | 3% | i | -11% | 0% | i
CC(Nc1oc(-c2ccco2)nc1C#N)c1ccccc1 (stereo not given) | 0% | 7.9µM* | i | 2% | -15% | i
COc1ccc(/C=N/n2c(SC)nnc2-c2ccccc2)c(OC)c1OC | 0% | -1% | i | 5% | 3% | i
Clc1ccc(-n2ncc3c(NC4CCCC4)ncnc32)cc1 | . | ? | i | ? | . | i
Nc1ccc(C2CCCc3nonc32)c2nonc12 (stereo not given) | -7% | -1% | i | 22µM* | 1% | i
CCOc1ccc(Cn2c(=O)sc3ccccc32)cc1OC | 0% | -1% | i | 13µM* | ? | i
O=C(Nc1ccc2c(c1)[nH]c(=O)c1ccccc12)C(F)(F)F | . | 20% | i | 0% | 0% | .
CC(C)(C)OC(=O)NCCc1nnc(SCc2ccc(Cl)cc2)o1 | -1% | 1% | i | 18µM* | 10% | ?
Cc1cc(C)n(C(=O)c2ccccc2[N+](=O)[O-])n1 | 1% | 35µM* | ? | 15% | 1% | .
FC(F)(F)c1ccc2nc(CNc3nc(N4CCOCC4)nc4c3ncn4-c3ccsc3)[nH]c2c1 | . | . | . | . | . | i
